{
  "source": "PubChem BioAssay AID778",
  "about": "(Sanford-Burnham Center for Chemical Genomics, 2007)",
  "note": "About 20,000 (21%) of roughly 96,000 compounds were called active. A selection follows. Values without a mark were called inactive.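 How the source made its calls: active means CYP2C19 inhibition above a set limit at 5 µM in the primary screen (cut at about 50% in these data); inactive means the rest.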",
  "data": [
    {"biological_target": "Cytochrome P450 2C19 (Homo sapiens) (UniProt P33261)", "sequence (P33261 whole entry, looked up)": "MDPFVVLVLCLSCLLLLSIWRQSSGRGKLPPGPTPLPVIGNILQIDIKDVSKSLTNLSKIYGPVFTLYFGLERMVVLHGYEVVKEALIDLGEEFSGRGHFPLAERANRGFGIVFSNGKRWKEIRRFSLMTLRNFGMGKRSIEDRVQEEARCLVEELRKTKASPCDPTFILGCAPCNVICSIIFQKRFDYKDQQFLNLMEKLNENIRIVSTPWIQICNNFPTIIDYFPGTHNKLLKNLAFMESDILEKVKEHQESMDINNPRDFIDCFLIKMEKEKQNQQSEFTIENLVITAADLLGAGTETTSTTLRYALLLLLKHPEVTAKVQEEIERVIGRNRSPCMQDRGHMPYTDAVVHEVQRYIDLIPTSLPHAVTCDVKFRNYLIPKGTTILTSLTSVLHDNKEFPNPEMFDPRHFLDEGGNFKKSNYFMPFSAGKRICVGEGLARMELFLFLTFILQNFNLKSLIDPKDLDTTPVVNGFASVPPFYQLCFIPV", "assay": "blockers of cytochrome P450 2C19 activity – biochemical, luminescence, ADME assay, primary screen (AID 778);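 further: plate controls were negative control wells for no effect and 2.5 mM tranylcypromine positive control for full effect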", "conditions": "CYP2C19 Supersomes, luciferin-H EGE luminescence, 30 min; at 5 µM; active compounds read high", "values": [
      {"smiles": "CCCC(O)(c1ccc(OC)cc1)C(CN(C)C)c1ccccc1", "note": "(configuration not stated)", "inhibition": "-13.2%"},
      {"smiles": "CCOC(=O)CSC1=C(C#N)C(c2ccco2)C(C(=O)OCc2ccccc2)=C(C)N1", "note": "(configuration not stated)", "inhibition": "72.5% (active)"},
      {"smiles": "Nc1nnc(SCCN2C(=O)c3ccccc3S2(=O)=O)s1", "inhibition": "29%"},
      {"smiles": "CCC(c1nnnn1Cc1ccco1)N(Cc1cc2cc(OC)ccc2[nH]c1=O)C1CCCCC1", "note": "(configuration not stated)", "inhibition": "53.6% (active)"},
      {"smiles": "O=c1onc(-c2cccs2)n1Cc1ccccc1", "inhibition": "79.9% (active)"},
      {"smiles": "CC(C)NC(=O)C(=O)NCCN1CCN(S(=O)(=O)c2ccc(Cl)cc2)CC1", "inhibition": "7.4%"},
      {"smiles": "O=c1cc(O)nc(SCc2ccccc2Cl)[nH]1", "inhibition": "1.2%"},
      {"smiles": "O=C(O)Cc1ccc(NC(=O)c2cccs2)cc1", "inhibition": "1.3%"},
      {"smiles": "CCCOC(=O)CC1C(=O)NCCN1Cc1ccc(F)cc1", "note": "(configuration not stated)", "inhibition": "19.1%"},
      {"smiles": "O=C(Oc1ccc([N+](=O)[O-])cc1)c1ccc2ccccc2n1", "inhibition": "0%"},
      {"smiles": "O=C(Nc1ccc2c(c1)OCCO2)C(c1ccc(F)cc1)N1CCCCC1", "note": "(configuration not stated)", "inhibition": "56.5% (active)"},
      {"smiles": "CN1C(=O)c2ccccc2C(C(=O)NCCCN2CCCC2)C1c1c[nH]c2ccccc12", "note": "(configuration not stated)", "inhibition": "-6.7%"},
      {"smiles": "O=C(COc1ccccc1)NCc1ccc2c(c1)OCO2", "inhibition": "69.2% (active)"},
      {"smiles": "CCOC(=O)Nc1ccc(S(=O)(=O)N(C)C(C)C)cc1", "inhibition": "19.6%"},
      {"smiles": "CCOc1ccc(NC(=O)CCS(=O)(=O)c2ccc3c(c2)CCCN3C(=O)CC)cc1", "inhibition": "3.3%"},
      {"smiles": "Cc1ccc(C(=O)c2c(NC(=O)c3ccncc3)sc3c2CCCC3)cc1", "inhibition": "28.7%"},
      {"smiles": "CSc1ccc(S(=O)(=O)NCc2ccc(Cl)cc2)cc1", "inhibition": "78.2% (active)"},
      {"smiles": "CCOc1ccc(C(=O)N(Cc2ccc(N(C)C)cc2)C2CCS(=O)(=O)C2)cc1", "note": "(configuration not stated)", "inhibition": "58.6% (active)"},
      {"smiles": "Cc1cc(C(F)(F)F)n2ncc(-c3ccccc3)c2n1", "inhibition": "21.2%"},
      {"smiles": "CCOC(=O)C1CCCN(C(=O)c2sc3nc(C)nc(N4CCOCC4)c3c2C)C1", "note": "(configuration not stated)", "inhibition": "-5%"},
      {"smiles": "CCn1c(SCCC(C)C)nnc1-c1c[nH]c2ccccc12", "inhibition": "88.7% (active)"},
      {"smiles": "O=C(c1ccco1)N1CCN(C(=O)C2CC(c3ccc(Cl)c(Cl)c3)=NO2)CC1", "note": "(configuration not stated)", "inhibition": "53.8% (active)"},
      {"smiles": "C=CCC(NCc1ccco1)c1ccc(OC)cc1", "note": "(configuration not stated)", "inhibition": "-0.2%"},
      {"smiles": "COc1ccc(CN(C(=O)c2cccs2)c2nccs2)cc1OC", "inhibition": "100% (active)"},
      {"smiles": "O=C(Nc1ccc(Br)c2cccnc12)c1ccc(Cn2cc([N+](=O)[O-])cn2)o1", "inhibition": "20.2%"},
      {"smiles": "COc1ccc(C2C=C(c3ccc(Br)cc3)Nc3nc(NS(C)(=O)=O)nn32)cc1", "note": "(configuration not stated)", "inhibition": "3.9%"},
      {"smiles": "Cc1ccc(NC(=O)Nc2ccc3oc(C)nc3c2)cc1", "inhibition": "3%"},
      {"smiles": "CCc1ccc(CNC(=O)CCc2nc(-c3cccs3)no2)cc1", "inhibition": "37.6%"},
      {"smiles": "COc1ccc(C(CC(=O)O)NC(=O)Cc2ccccc2)cc1", "note": "(configuration not stated)", "inhibition": "-9.7%"},
      {"smiles": "COCCn1c(-c2ccc(OC)c(OC)c2)nc2ccccc21", "inhibition": "0.9%"},
      {"smiles": "CCOc1ccc2[nH]c(=O)c(CN(Cc3nnnn3Cc3ccccc3)CC3CCCO3)cc2c1", "note": "(configuration not stated)", "inhibition": "8.7%"},
      {"smiles": "CC1(C)CC(=O)C(C2=NC(C)(C)Cc3ccccc32)=C(O)C1", "inhibition": "13.7%"},
      {"smiles": "CSc1nnc(CNC(=O)c2ccccc2)n1-c1ccc(F)cc1", "inhibition": "-4.4%"},
      {"smiles": "COc1ccc(Cl)cc1C(=O)Nc1ccc(N(C)C(C)=O)cc1", "inhibition": "25.6%"},
      {"smiles": "Cc1ccc(S(=O)(=O)c2c(N)n(C)c3nc4ccccc4nc23)cc1", "inhibition": "47.7%"},
      {"smiles": "Cc1ccc(-n2ncc3c(=O)[nH]cnc32)c(C)c1", "inhibition": "-3.8%"},
      {"smiles": "N#Cc1cccc(CSc2nnc(CCCO)n2-c2ccccc2)c1", "inhibition": "8.4%"},
      {"smiles": "Cc1c(C(=O)N2CC(C)OC(C)C2)sc2nc(-c3ccccc3)cn12", "note": "(configuration not stated)", "inhibition": "3.7%"},
      {"smiles": "O=C1CC(C(F)(F)C(F)(F)C(F)(F)C(F)(F)F)=Nc2ccccc2N1", "inhibition": "35.1%"},
      {"smiles": "O=C(/C=C\\NCC(=O)c1ccccc1)c1ccccc1", "inhibition": "46.4%"},
      {"smiles": "O=C(NCCN1CCOCC1)[C@H](Cc1ccccc1)N1C(=O)c2ccccc2C1=O", "inhibition": "-8.6%"},
      {"smiles": "O=C(Nc1ncc2c(n1)-c1ccccc1OC2)c1ccc(Cl)cc1", "inhibition": "12.7%"},
      {"smiles": "Cc1nc(-c2ccccc2)sc1-c1nc(-c2ccccc2)ncc1S(=O)(=O)c1ccccc1", "inhibition": "5.1%"},
      {"smiles": "O=C(CCN1C(=O)C2C3C=CC(C3)C2C1=O)Nc1ccccc1F", "note": "(configuration not stated)", "inhibition": "56.5% (active)"},
      {"smiles": "COc1cc2c(cc1OC)CN(C(=O)c1cc(=O)c3ccccc3o1)CC2", "inhibition": "19.7%"},
      {"smiles": "O=C(O)c1cc2ccccc2c(=O)s1", "inhibition": "15.6%"},
      {"smiles": "COc1ccc(CCNC(=O)c2ccc3c(c2)NC(=O)C(N2CCOCC2)S3)cc1OC", "note": "(configuration not stated)", "inhibition": "43.7%"},
      {"smiles": "CCOC(=O)N1CC=C2C(C#N)=C(N)C(C#N)(C#N)[C@H](c3cccs3)[C@H]2C1", "inhibition": "-4.5%"},
      {"smiles": "CC(=O)Cc1nsc(NC(=O)c2ccc(COc3ccc(C)cc3)o2)n1", "inhibition": "22.2%"},
      {"smiles": "CCC(c1nnnn1C1CCCC1)N1CCN(C(=O)c2ccco2)CC1", "note": "(configuration not stated)", "inhibition": "61.3% (active)"},
      {"smiles": "CSCCC(C(=O)NC1=NCCS1)N1C(=O)c2ccccc2C1=O", "note": "(configuration not stated)", "inhibition": "17.5%"},
      {"smiles": "Cc1ccc(C2=CSC3=NS(=O)(=O)CCN23)cc1C", "inhibition": "2.5%"},
      {"smiles": "N#Cc1c(NC(=O)CCCN2C(=O)c3ccccc3C2=O)oc(-c2ccccc2)c1-c1ccccc1", "inhibition": "24.8%"},
      {"smiles": "CCOc1ccc(-c2c(C)n([O-])c3c([n+]2=O)CCCC3)cc1", "inhibition": "9.2%"},
      {"smiles": "Cc1ccc(C(=O)COc2cccc(NC(=O)c3ccco3)c2)cc1", "inhibition": "32.7%"},
      {"smiles": "COc1ccc2oc(=O)c(C(=O)O)cc2c1", "inhibition": "-14.5%"},
      {"smiles": "CCCCN1C(=O)/C(=C2/C=CC=CN2C)SC1=S", "inhibition": "30.2%"},
      {"smiles": "CSc1ccc(C#N)cc1NC(=O)c1ccc(Cl)cc1", "inhibition": "3%"},
      {"smiles": "COC(=O)c1ccc(NC(=O)CSc2nnc(CNc3ccc(OC)cc3)n2C)cc1", "inhibition": "29.7%"},
      {"smiles": "O/N=C(\\c1ccc2c(c1)OCCO2)C1CCCCC1", "inhibition": "49.8%"},
      {"smiles": "COc1ccc(CN2C(=O)CN=C2Nc2ccc(C)cc2C)cc1", "inhibition": "82.7% (active)"},
      {"smiles": "COc1ccc(CCN(C(=O)COc2ccccc2)c2nc(-c3ccccc3)cs2)cc1OC", "inhibition": "35.3%"},
      {"smiles": "C=C(C)CSc1nc(N)c2c3c(sc2n1)CCC3", "inhibition": "60.4% (active)"},
      {"smiles": "O=C(CN1CCN(c2ccccc2F)CC1)c1ccc2c(c1)OCO2", "inhibition": "67.3% (active)"},
      {"smiles": "O=C(c1ccc2c(c1)OCO2)N1CCN(C(=O)c2ccco2)CC1", "inhibition": "17%"},
      {"smiles": "CC(C)Oc1ccc(C2NC(=O)NC2=O)cc1", "note": "(configuration not stated)", "inhibition": "-16.7%"},
      {"smiles": "COc1ccccc1-c1nc(C#N)c(N2CCC(C(N)=O)CC2)o1", "inhibition": "-9.9%"},
      {"smiles": "CC1CC(C)CN(C/C=C/c2ccccc2[N+](=O)[O-])C1", "note": "(configuration not stated)", "inhibition": "29.7%"},
      {"smiles": "COCCCNC(=O)C1CC(=O)N(c2ccc(C)cc2)C1", "note": "(configuration not stated)", "inhibition": "5.7%"},
      {"smiles": "COC(=O)NC1(C(F)(F)F)NC(=O)N(C2CCCCC2)C1=O", "note": "(configuration not stated)", "inhibition": "7.3%"},
      {"smiles": "O=C(NCCc1ccccn1)c1ccc(COc2ccccc2)o1", "inhibition": "5.8%"},
      {"smiles": "CN(C(=O)CC(NC(=O)c1ccccc1)(c1ccccc1)c1ccccc1)c1ccccc1", "inhibition": "36.4%"},
      {"smiles": "CC1(C)NC(=O)N(CCOc2cccc(Oc3ccccc3)c2)C1=O", "inhibition": "42.5%"},
      {"smiles": "CCOc1ccc(S(=O)(=O)NCCSc2ccccc2)cc1", "inhibition": "98.7% (active)"},
      {"smiles": "O=C(C1CCC1)N1CCc2cc(S(=O)(=O)NCc3cccnc3)ccc21", "inhibition": "10%"},
      {"smiles": "CCOC(=O)C(=CNc1cccc(C)n1)C(=O)OCC", "inhibition": "8.8%"},
      {"smiles": "Cc1ccc(S(=O)(=O)NC(=O)N2CCCC(C)(C)C2)cc1", "inhibition": "-4.4%"},
      {"smiles": "CCOc1cccc(-n2nnnc2-c2ccc(OC)cc2)c1", "inhibition": "100% (active)"},
      {"smiles": "Cc1cc(C)cc(OCC(=O)NNC(=O)c2cc3ccccc3oc2=O)c1", "inhibition": "5.4%"},
      {"smiles": "O=C(Nc1cccc2c1CCCC2)C1CCN(C(=O)NC2CCCCC2)CC1", "inhibition": "2.3%"},
      {"smiles": "Cc1cccc(C(=O)NCCCN2CCCC2=O)c1", "inhibition": "21.8%"},
      {"smiles": "CCn1c(SCC(=O)Nc2cc(C)c(Cl)cc2OC)nnc1-c1ccco1", "inhibition": "70.6% (active)"},
      {"smiles": "CCOC(=O)CN1CC23C=CC(O2)C(C(=O)Nc2ccc(F)cc2)C3C1=O", "note": "(configuration not stated)", "inhibition": "40.7%"},
      {"smiles": "Cc1noc(C)c1C(=O)OCC(=O)/C=C1\\N(C)c2ccccc2C1(C)C", "inhibition": "60.2% (active)"},
      {"smiles": "CC1=C(C(=O)Nc2ccccc2)C(c2ccco2)C(C#N)=C(SCC(N)=O)N1", "note": "(configuration not stated)", "inhibition": "2.2%"},
      {"smiles": "COC(=O)[C@@H](NC(=O)NCc1cccc(OC)c1)C(C)C", "inhibition": "5.8%"},
      {"smiles": "Cc1ccc(Cn2nnc3c(=O)n(CC(=O)N4CCCCC4)cnc32)cc1", "inhibition": "34%"},
      {"smiles": "CCOC(=O)c1c(C)[nH]c(C(=O)NCc2ccccc2OC)c1C", "inhibition": "44.3%"},
      {"smiles": "CCN(CC)C(=O)CN(c1cccc(OC)c1)S(=O)(=O)c1ccc(C)cc1", "inhibition": "64.9% (active)"},
      {"smiles": "O=C(Cn1c(=O)n(Cc2ccco2)c(=O)c2ccccc21)NCC1CCCO1", "note": "(configuration not stated)", "inhibition": "7.3%"},
      {"smiles": "O=C(CCOc1ccccc1)NCc1ccccc1", "inhibition": "57.6% (active)"},
      {"smiles": "CCCCSc1[nH]c(=O)c(C(=O)OCC)cc1C#N", "inhibition": "3.8%"},
      {"smiles": "CCOc1nc(-c2ccc(OC)cc2)ccc1-c1noc(-c2cc(OC)c(OC)c(OC)c2)n1", "inhibition": "8%"},
      {"smiles": "Cc1cccc(-c2noc(-c3ccc(F)cc3)n2)c1", "inhibition": "32.6%"},
      {"smiles": "CCOC(=O)CNC(=O)CSc1nnnn1-c1cc(C)ccc1C", "inhibition": "13.5%"},
      {"smiles": "c1nc(COc2nsnc2N2CCOCC2)cs1", "inhibition": "53.5% (active)"},
      {"smiles": "Clc1ccc2c(c1)C1=C(C(c3ccncc3)O2)C(c2ccc(Br)cc2)n2ncnc2N1", "note": "(configuration not stated)", "inhibition": "86.1% (active)"}
    ]}
  ]
}
